Reference: PubChem BioAssay AID651636 (Sanford-Burnham Center for Chemical Genomics, 2012)
Hit rate of the full screen: of about 360,000 compounds, about 3,000 (0.83%) were called active. No stated cut-off is given here; in the data, active means inhibition above about 38%; inactive means the rest. This excerpt belongs to a sample that is enriched for actives.

molecular target: G-protein coupled receptor 183 (Homo sapiens) (UniProt P32249); test: EBI2 receptor antagonists, beta-arrestin recruitment, primary screen, cell-based, luminescence, 7a,25-OHC stimulation, uHTS (AID 651636); conditions: 7a,25-OHC stimulated, at 5 µM, hits give high values;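 further: enzyme fragment complementation signal reports receptor beta-arrestin coupling in cells; 0% = agonist plus DMSO wells and 100% = wells without agonist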
Sequence (P32249 whole entry, looked up, the tested form may be a part): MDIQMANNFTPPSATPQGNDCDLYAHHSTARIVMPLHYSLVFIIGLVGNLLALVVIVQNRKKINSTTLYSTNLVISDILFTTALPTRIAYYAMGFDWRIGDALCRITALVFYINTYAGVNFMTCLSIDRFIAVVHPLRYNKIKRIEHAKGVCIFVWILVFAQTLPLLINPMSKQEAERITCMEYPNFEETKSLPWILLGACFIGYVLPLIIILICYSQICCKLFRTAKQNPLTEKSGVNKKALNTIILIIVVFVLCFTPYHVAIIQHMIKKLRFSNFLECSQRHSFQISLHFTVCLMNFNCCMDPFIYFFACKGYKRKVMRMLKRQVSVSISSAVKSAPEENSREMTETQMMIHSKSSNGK

SMILES | inhibition
CN(CC(=O)Nc1ccc(OC(F)F)cc1)S(=O)(=O)/C=C/c1ccccc1 | 1.52% (inactive)
Cn1c(SCC(=O)OC2CCCCC2)nnc1-c1ccc(S(=O)(=O)N2CCCC2)cc1 | 0.352% (inactive)
CCC1NC(=O)c2cccnc2-n2c1nc1ccc(C)cc1c2=O (stereo not drawn) | -1.36% (inactive)
O=C(COc1ccc2c(c1)CCC2)N1CCN(c2ccc(F)cc2)CC1 | 44.5% (active)
C=CCNc1nc(N)c(C(=C(C#N)C#N)c2ccccc2)s1 | -6.63% (inactive)
CC1(C)Oc2ccc(C(=O)N3CCOCC3)cc2N(CC(=O)Nc2ccccc2)C1=O | 1.64% (inactive)
Cc1cccc(NC(=O)CN2CCN(CC(=O)NCC3(N4CCCCC4)CCCCC3)CC2)c1C | -3.14% (inactive)
CCN(CC)S(=O)(=O)c1cccc(C(=O)NCC(=O)OCC(=O)NCc2ccccc2)c1 | -10.4% (inactive)
COc1ccc(N(CCC(=O)NCCc2ccccc2)S(=O)(=O)c2ccc(C)cc2C)cc1 | 9.4% (inactive)
CC1Oc2ccccc2N(Cc2cccnc2)C1=O (stereo not drawn) | 2.36% (inactive)
ONC(=Nc1ccc(Cl)cc1)c1ccccc1Cl | -0.13% (inactive)
Cc1ccc(S(=O)(=O)N2[C@@H](c3cccc4ccccc34)C(C(=O)O)=C[C@H]2C(C)(C)C)cc1 | -1.04% (inactive)
CC(=O)c1ccc(NC(=S)N(Cc2ccccc2)C(C)C2CC2)cc1 (stereo not drawn) | -3.28% (inactive)
COC(=O)[C@@]12C[C@@H](CC(=O)NCCCCc3ccccc3)C(=O)N(Cc3ccccc3)C1=CCC(C)(C)C2 | 17.4% (inactive)
CC(=O)Nc1ccc(N2C(=O)CCC2=O)cc1C | 4.9% (inactive)
Cc1cccc(C)c1NC(=O)CN1CCN(c2ccc(F)cc2)CC1 | 0.0279% (inactive)
Cc1c(Br)ccc(NC(=O)COc2ccccc2C(N)=O)c1C | -2.44% (inactive)
COc1cccc(NC(=O)CC2C(=O)NCCN2C(=S)Nc2ccc(F)cc2)c1 (stereo not drawn) | 9.02% (inactive)
COc1ccc(N(C(=O)c2snc(C(N)=O)c2N)C(C(=O)NC2CCCC2)c2ccc(C)o2)c(OC)c1 (stereo not drawn) | 34.7% (inactive)
CC(=O)N1c2ccc(S(=O)(=O)NCCC(=O)N(C)C3CCCCC3)cc2CC1C (stereo not drawn) | -4.73% (inactive)

SMILES | inhibition
COC(=O)c1ccc(COC(=O)c2cnc(Cl)c(Cl)c2)cc1 | 4.66% (inactive)
O=C(COc1ccc(Cl)cc1)N1CCN(S(=O)(=O)c2ccc(Cl)cc2)CC1 | 89.2% (active)
O=C(c1cc2ccccc2o1)N1CCN(Cc2ccccc2)CC1 | 65.2% (active)
COc1ccccc1CNC(=O)C1CCN(c2nc3ccccc3o2)CC1 | 4.11% (inactive)
O=C(NNc1c2ccccc2nc2ccccc12)c1cc2ccccc2cc1O | 44.6% (active)
CCc1nc2ccc(C(=O)N3CCN(c4cccc(Cl)c4)CC3)cc2nc1CC | -4.92% (inactive)
CCNC(=O)COc1cc(C)c(Br)c(C)c1 | -7.22% (inactive)
Cc1nc(-c2ccccc2)sc1C(=O)/C=C/c1ccccc1 | 55.4% (active)
CCOc1ccc(S(=O)(=O)Nc2ccncc2)c(C)c1C | -5.77% (inactive)
CC(C)CCN1CCN(C/C=C/c2ccco2)CC1CCO (stereo not drawn) | 2.4% (inactive)
Cc1nc(C(F)(F)F)ccc1C(=O)N1CCC1(C)C(=O)NS(=O)(=O)c1ccc(F)cc1F (stereo not drawn) | 3.24% (inactive)
CCN(CC(=O)NCc1cccs1)C(=O)/C=C/c1ccc(C)cc1 | 92% (active)
COC(=O)[C@]12CCCCC=C1N(Cc1ccc3c(c1)OCO3)C(=O)[C@H](CC(=O)N1CCOCC1)C2 | 6.39% (inactive)
COc1ccc(S(=O)(=O)N(C)C[C@H]2Oc3c(NC(=O)Nc4ccc5c(c4)OCO5)cccc3C(=O)N([C@H](C)CO)C[C@@H]2C)cc1 | 5.07% (inactive)
CCOC(=O)C1=NN(c2ccc(Cl)cc2)/C(=C/C2=NCCc3cc(OC)c(OC)cc32)S1 | 6.84% (inactive)
COc1cccc(C2=CC(=O)C[C@H](c3ccc(OC)c(OC)c3)C2)c1 | 10.2% (inactive)
COc1cccc(NC(=O)Cn2cnc3sc(C)c(S(=O)(=O)N4CCN(C)CC4)c3c2=O)c1 | -9.02% (inactive)
Cc1cccc(CS(=O)(=O)c2ncc(Cl)c(C(=O)Nc3ccc(F)cc3)n2)c1 | 30.8% (inactive)
CCc1nccn1S(=O)(=O)c1cccc([N+](=O)[O-])c1 | 2.08% (inactive)
Cc1cccc(N2CCN(C(=O)c3cc4c(=O)[nH]c5ccccc5c4n3C)CC2)c1C | 88.2% (active)

SMILES | inhibition
C/C(=N/NC(=O)CN1CCN(S(=O)(=O)c2ccc(Br)cc2)CC1)c1ccncc1 | 6.8% (inactive)
O=C(c1ccc(CS(=O)(=O)c2ccccc2)o1)N1CCN(c2ccccc2)CC1 | -5.95% (inactive)
CC1CN(C(=S)Nc2cccc(F)c2)CC(C)O1 (stereo not drawn) | -5.04% (inactive)
Oc1c(CN2CCN(c3ccc(F)cc3)CC2)cc(Cl)c2cccnc12 | 54.1% (active)
CC[C@]1(C(=O)OC)[C@H]2C(=O)N(Cc3ccccc3)C(=O)[C@H]2[C@H]2CN=C(SCc3ccc(Cl)cc3)N21 | 19.5% (inactive)
CCOC(=O)[C@]12CCCC=C1N(CCC1=CCCCC1)C(=O)[C@H](CC(=O)N1CCN(C(=O)c3ccco3)CC1)C2 | -0.759% (inactive)
O=C(/C=C/c1cccc([N+](=O)[O-])c1)N1CCN(Cc2ccccc2)CC1 | 53.3% (active)
O=C(NCCS(=O)(=O)N1CCN(c2ccc(F)cc2)CC1)c1ccc2c(c1)OCO2 | 5.18% (inactive)
Cc1ccc(C)c(NC(=O)CN(C)C(=O)COc2ccc3ccccc3c2)c1 | 27.2% (inactive)
CCOC(=O)c1nn(-c2cccc(C)c2)cc1C(=O)c1ccccc1 | 11% (inactive)
COc1ccc(CN2C(=O)CN=C2Nc2ccc(C)cc2C)cc1 | -8.98% (inactive)
O=C(CCCC(=O)N(CC(=O)NC1CCCC1)Cc1ccccc1Cl)Nc1ccccn1 | -4.48% (inactive)
COc1ccccc1CNC(=O)C1CCN(C(=O)[C@@H]2Cc3ccccc3CN2)CC1 | -0.14% (inactive)
CC(=O)c1ccc(S(=O)(=O)Nc2ccc(-c3ccc4nncn4n3)cc2)cc1 | 6.72% (inactive)
Cc1cccc(N(CC(=O)Nc2ccc(-c3nc4ccc(C)cc4s3)cc2)S(C)(=O)=O)c1 | 9.99% (inactive)
O=C(COc1nsnc1N1CCOCC1)Nc1ccccc1Cl | -1.57% (inactive)
COc1ccc(OC)c(Cc2cnc3nc(N)nc(N)c3c2C)c1 | -1.26% (inactive)
CC(=O)c1ccc(NC(=O)CCc2nnc3ccc(NCc4ccco4)nn23)cc1 | -2.75% (inactive)
